Assay results taken from PubChem BioAssay AID1671190 (National Center for Advancing Translational Sciences (NCATS), 2021).
In all, about 580,000 compounds went through this assay and about 6,100 (1.1%) were called active. Inconclusive results (about 15%) are left out. Many of the other results were omitted from the sample, so actives are more common in it than they were. A number with no mark means an inactive call. Calls come from the whole dose curve; as a rule, active = well fitted inhibition curve with a large enough effect; inconclusive = small, poorly fitted or top-dose-only effect, or another doubt; inactive = no such curve, though single readings can be large or run the other way.

target: Polyunsaturated fatty acid lipoxygenase ALOX12 (Homo sapiens) (UniProt P18054); test: Primary qHTS assay for inhibitors of human arachidonate 12S-lipoxygenase (ALOX12): Round 2; conditions: purified 12hLO, xylenol orange hydroperoxide absorbance; series mostly up to 108 µM; activity change, negative = inhibition: at the top concentration
Summary of the method: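 Purified human 12hLO (150 nM final) in 25 mM Hepes, 0.01% Triton X-100, pH 7.0 was preincubated 15 min at room temperature with compound. Then 40 uM arachidonic acid was added, 30 min. Hydroperoxide was read by Fe-XO absorbance ratio 573/405 nm.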
% is set by controls: 0 for no effect and ±100 for the full control effect; potency is the fitted concentration of half-maximal effect.

Polyunsaturated fatty acid lipoxygenase ALOX12 (Homo sapiens), sequence (P18054 whole entry, looked up): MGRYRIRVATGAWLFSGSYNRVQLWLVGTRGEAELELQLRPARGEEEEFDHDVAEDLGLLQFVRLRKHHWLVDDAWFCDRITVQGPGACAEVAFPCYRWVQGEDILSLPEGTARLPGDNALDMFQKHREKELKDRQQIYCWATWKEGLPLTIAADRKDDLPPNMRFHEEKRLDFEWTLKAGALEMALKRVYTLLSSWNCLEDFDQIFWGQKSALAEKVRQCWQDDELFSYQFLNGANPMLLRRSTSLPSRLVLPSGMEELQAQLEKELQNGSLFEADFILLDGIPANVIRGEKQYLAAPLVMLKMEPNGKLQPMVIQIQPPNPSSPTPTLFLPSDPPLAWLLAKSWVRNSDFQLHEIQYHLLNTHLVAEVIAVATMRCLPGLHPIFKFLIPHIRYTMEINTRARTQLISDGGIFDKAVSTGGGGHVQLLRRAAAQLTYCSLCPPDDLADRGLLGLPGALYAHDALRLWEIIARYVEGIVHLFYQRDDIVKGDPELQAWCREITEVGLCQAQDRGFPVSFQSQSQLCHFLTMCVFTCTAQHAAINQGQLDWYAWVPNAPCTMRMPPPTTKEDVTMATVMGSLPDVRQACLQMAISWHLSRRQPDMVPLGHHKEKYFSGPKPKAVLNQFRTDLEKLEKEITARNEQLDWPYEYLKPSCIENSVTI

SMILES	Potency	activity change, negative = inhibition
O=c1cc2nc(-c3ccccc3)nc(SCCOc3ccc(Cl)cc3)n2[nH]1		0%
CCOC(=O)c1cccc(NC(=O)c2cc(S(=O)(=O)N3CCCC(C)C3)cn2C)c1 (stereo not drawn)		-5.94%
O=C(COC(=O)CNC(=O)c1cccc(Cl)c1)Nc1ncc(C(F)(F)F)cc1Cl		-24.8%
FC(F)(F)c1cccc(N/N=C/c2ccccc2)c1	3.55 µM (active)	
CC(C)(C)CC(C)(C)NCc1ccco1		-13.7%
O=C1c2c(nc(COc3ccccc3)n2Cc2ccccc2)NCCN1Cc1cccc(Cl)c1		46.7%
CCCCCCC(C)NC(=O)COC(=O)c1n[nH]c(=O)c2ccccc12 (stereo not drawn)		-13.7%
COCCN1C(=O)C(O)=C(C(=O)c2ccc(C)o2)C1c1ccc(O)c(OC)c1 (stereo not drawn)	17.8 µM (active)	
O=C(N/N=C/C=C/c1ccccc1)C1CC1(c1ccccc1)c1ccccc1 (stereo not drawn)		17.3%
COc1ccc(OCc2n[nH]c(=S)n2N)cc1	15.8 µM (active)	
Cc1ccccc1NC(=O)CSc1nnc(C)n1-n1cccc1		0.567%
CCN1C(=O)[C@H]2[C@@H](c3ccccc3)N[C@]3(CCCN(Cc4ccc(C)cc4)C3=O)[C@H]2C1=O	4.47 µM (active)	
Cc1cccc2c1NC(=O)C21CC(=O)Nc2c1cnn2C(C)(C)C (stereo not drawn)		-1.1%
COC(=O)[C@H](Cc1ccc(OC)cc1)NC(=O)[C@H]1CN(C(=O)c2ccc(N(C)C)cc2)CCN1S(=O)(=O)c1ccccc1		6.47%
CCCCNC(=S)N/N=C1\CCCCc2ccccc21	31.6 µM (active)	
CC(C)(C)NC(=O)C(Sc1ccccc1)c1ccccc1 (stereo not drawn)		-8.61%
COc1cccc(NC(=O)c2csnn2)c1		-18.6%
CCOC(=O)Cn1c2c(c(-c3ccccc3OC)cc1=O)CCCC2		17.6%
COc1cccc(-c2cc(NC(C)=O)c3ncc(-c4cccc(C(C)=O)c4)n3c2)c1		-5.38%
Cc1ccc(CNCc2ccc3c(c2)OCO3)c(C)c1	44.7 µM (active)	
CC1(C(=O)NS(=O)(=O)C2CC2)CCCN(C(=O)CSc2ccccc2)C1 (stereo not drawn)		2.48%
O=C(CCN1CCN(C/C=C/c2ccccc2)CC1)Nc1cccc(F)c1		-2.51%
CC1(OC(=O)C2CCCC2)C(=O)C=C2C=C(c3ccc(C#N)cc3)OC=C2C1=O (stereo not drawn)	10 µM (active)	
Cc1ccccc1OCCN(C)Cc1cc(=O)oc2cc(O)ccc12		-23.4%
COc1ccc(C(=O)NCCSc2ccccc2C)cc1		0%
CN1CCN(C(=O)c2cccc(C(F)(F)F)c2)CC1		-6.7%

SMILES	Potency	activity change, negative = inhibition
O=C(O)c1ccc2nc[nH]c2c1		0.982%
CCCc1cc(=O)oc2c(C)c(OCC(=O)c3ccc(-c4ccccc4)cc3)ccc12		8.56%
COc1cc(/C=C/C2=CC(C)(C)NC(=S)N2)cc(OC)c1OC	44.7 µM (active)	
CCOC(=O)N1CCN(Cc2nc(Cc3cccc(C(F)(F)F)c3)no2)CC1		15.8%
CCn1nc(C)c(CNC(=O)Nc2cc(Cl)ccc2OC)c1C		23.7%
CC(C)c1ccc(Nc2nnc(SCC(=O)c3nnc(-c4ccccc4)o3)s2)cc1	39.8 µM (active)	
CCCc1nc2c(-c3ccc(Cl)cc3)c(C)[nH]n2c(=O)c1Cl		-11.8%
C=CCN(C)C(=O)C[C@@H]1c2nc(NC(=O)c3ccc(C(C)(C)C)cc3)sc2C[C@@H]2[C@](C)(CO)[C@H](O)CC[C@]21C		-2.6%
O=C1Cc2cc(-c3csc(Nc4ccc(F)cc4)n3)ccc2N1		-8.91%
CC(C)CCC(=O)Nc1cc(S(=O)(=O)N2CCOCC2)ccc1N1CCCC1		-1.02%
Cn1cc(CN2CCn3c(nnc3[C@@H]3C[C@@H](O)CN3Cc3ccccc3)C2)c2ccccc21		-4.36%
O=C(CCNc1c(-c2ccc(F)cc2)nc2cnccn12)Nc1ccc2c(c1)OCO2		-7.67%
Cc1ccc(C)c(NC(=O)N2CCCC2c2ccco2)c1 (stereo not drawn)		1.15%
CCCCCn1nc(C(=O)Nc2ccccc2OCC)c2ccccc2c1=O		37.9%
COc1ccc(CCN2C(=O)c3[nH]nc(-c4ccccc4O)c3C2c2ccc(C)cc2)cc1OC (stereo not drawn)		-5.81%
N#Cc1cccc(-c2ccc3ncnc(NCc4cccs4)c3c2)c1	50.1 µM (active)	
Cc1noc(C)c1CS(=O)(=O)c1cc(Cl)ccc1Cl		7.07%
Cc1cc(C)cc(S(=O)(=O)n2cc3c(=O)n(C)c(=O)n(C)c3n2)c1		17.8%
CCN1C(=O)[C@@H]2[C@@H](c3ccc(-c4ccc(OC)cc4)c(OC)c3)N3CCC[C@@]3(C(=O)OC)[C@@H]2C1=O		-21.7%
COc1ccc(N2CCN(c3nc(-c4ccccc4F)nc4ccccc34)CC2)cc1		-11.4%
Cc1ccsc1C(=O)NC1CCN(c2cnn(Cc3ccccc3)c(=O)c2)CC1		20.5%
O=C(NC1CCN(CCCc2nc3ccccc3o2)CC1)C1CCCCC1		-5.42%
CCCc1nc(-c2ccccc2O)n(-c2ccccc2)n1		-20.5%
O=C(Cc1ccc(F)cc1)N1CCC2(CC1)NC(=O)N(c1ccccc1)N2	5.01 µM (active)	
C/C(=N\NC(=S)Nc1ccc(C)cc1)c1cc2ccccc2o1	25.1 µM (active)	
CCCNC(=O)c1ccc(NC(=O)CCc2ccccc2)cc1		-1.02%

SMILES	Potency	activity change, negative = inhibition
Cc1cc2nc(-c3ccco3)c(Cc3cccc(F)c3)n2c(C)c1Br	11.2 µM (active)	
O=C(Cc1cccc2ccccc12)NCCc1cccc2cccnc12		18.3%
Cc1ccccc1S(=O)(=O)N1CCCC(CCC(=O)NCC2CCCCC2)C1 (stereo not drawn)		16.3%
COC(=O)C[C@H]1C=C[C@@H](NS(=O)(=O)c2ccc(C)cc2)[C@@H](CO)O1	inactive	
COc1ccc2cc(C(=O)C3CCCN(C(=O)c4sc(C)nc4C)C3)ccc2c1 (stereo not drawn)		-0.7%
O=C(NCCC(=O)N1CCn2nc(C(=O)O)cc2C1)c1ccc(F)cc1		4.72%
CCn1c(SCC(=O)Nc2ccccc2C(=O)NC2CC2)nnc1-c1ccoc1C		-8.6%
Cc1cc2ccccc2n1CC(=O)NCc1ccc(C(N)=O)cc1		19.6%
CC(C)(C)c1ccc(/C=C/C(=O)NC2CCS(=O)(=O)C2)cc1 (stereo not drawn)		-1.56%
O=C(CSc1ncccn1)N1CCCC1		12%
c1ccc([C@@H]2CNC[C@H]2COCC2CC2)nc1		0.121%
CN(CC(=O)Nc1ccc(N2CCOCC2)cc1)CC(=O)Nc1ccccc1[N+](=O)[O-]		1.25%
O=C(NCCc1cccnc1)c1cccc(Cl)c1Cl		5.55%
COc1cc(C2C(C(=O)c3sc(C)nc3C)=C(O)C(=O)N2CCN(C)C)cc(OC)c1OC (stereo not drawn)		3.5%
COc1ccc(C)cc1NC(=O)C(C)N1CCN(S(=O)(=O)Cc2ccccc2)CC1 (stereo not drawn)		3.46%
CN(C)C(=O)c1cccnc1OC1CCN(C(=O)Nc2cc(F)cc(F)c2)C1 (stereo not drawn)		-0.265%
CC(C)Oc1ccc(Cc2n[nH]c(=S)n2Cc2ccccc2)cc1Cl		-6.13%
Cc1ccc(S(=O)(=O)N(CC(=O)Nc2cccnc2)c2ccc(Br)cc2)cc1	22.4 µM (active)	
CC1(C)CC(=O)C/C(=N/NC(=O)c2ccc(NC(=O)C3CC3)cc2)C1		-1.6%
COc1cccc(NC(=O)c2ccc3c(c2)NC(C)(COc2ccccc2)CO3)c1 (stereo not drawn)		-2.36% [at 176 µM]
Cn1cc(-c2cnc3n[nH]c(-c4ccccc4)c3n2)cn1		24.5% [at 176 µM]
Cc1nn(-c2ccc(C(C)C)cc2)c(C)c1[C@@H]1C=C[C@@H](NC(=O)Nc2ccccc2)C1		35% [at 176 µM]
Cc1ccc(C)c(C(C)NC(=S)NCc2ccc(Cl)cc2)c1 (stereo not drawn)	31.6 µM (active)	
N#Cc1ncn(CCC(=O)Nc2ccc(F)c(F)c2)n1		-16.6%
Cc1nnc(SCC(=O)Nc2sc3c(c2C#N)CCCC3)n1CC(C)C		3.74%
Cc1csc2nc(COc3ccc(NC(=O)COc4ccccc4)cc3)cc(=O)n12		-26.8%

SMILES	Potency	activity change, negative = inhibition
Cc1ccc(S(=O)(=O)n2nc(-c3ccc(Cl)cc3)nc2NCc2ccccc2)cc1		-17.2%
O=C1NS(=O)(=O)c2ccccc21	12.6 µM (active)	
COc1ccc(-c2nn(-c3ccccc3)cc2C(=O)NCC(C(C)C)N2CCOCC2)cc1 (stereo not drawn)		0%
N#CC1CCN(C(=O)c2nc(-c3ccc(Cl)cc3)c3ccccn23)CC1		-3.2%
CCC(=O)Nc1ccccc1-c1nc2ccccc2n(CC(=O)Nc2ccc(NC(C)=O)cc2)c1=O		-26.1%
O=C(Cn1ccc2cc(Cl)ccc21)Nc1ccc2[nH]ccc2c1		1.07%
O=C1COc2ccc(C(=O)COC(=O)c3nn(Cc4ccccc4)c(=O)c4ccccc34)cc2N1		-18.9%
CCCCCCCCCC(=O)NN=C1CCCCCCCCCCC1		20.9%
NCCCNC(=S)NCCCN(Cc1ccc(Cl)cc1)c1ccc(Br)cn1	39.8 µM (active)	
Cc1cc2ccccc2n1CC(=O)Nc1ccc(Oc2ccccc2)cc1		-0.868%
CC1CCCCC1NC(=O)CSc1nnc(-c2ccncc2)n1CCCN(C)C (stereo not drawn)	0.355 µM (active)	
O=C(Nc1ccccc1F)c1ccc2c(c1)n(Cc1ccccc1)c(=O)c1ccnn12		-8.95%
CCOc1ccc(-n2c(N)c(C(=O)NCC3CCCO3)sc2=S)cc1 (stereo not drawn)		-25.8%
S=C(NCCC1=CCCCC1)Nc1ccccc1		-11.4%
O=C(CC(NC(=O)c1ccccc1)c1ccccc1)NC12CC3CC(CC(C3)C1)C2 (stereo not drawn)		56.1%
CC(C)C(=O)N1CCC2(CC1)OC(=O)N(Cc1ccccc1F)C2(C)c1ccccc1 (stereo not drawn)		6.96% [at 176 µM]
Cc1nn(-c2ccc(C(C)C)cc2)c(C)c1[C@@H]1C=C[C@@H](NC(=O)CC2(CC(=O)O)CCCC2)C1		9.29%
COc1cc(Br)c(/C=C(/C#N)C(=O)c2ccccc2)cc1O	10 µM (active)	
O=C(COC(=O)c1cc2ccccc2cc1O)Nc1ccc(Cl)cc1C(F)(F)F		6.37%
Cc1c(Cl)cccc1NC(=O)[C@@]1(CC(=O)O)CC(/C=C/c2ccccc2)=NO1		-17.8%
Cc1cc(C)c(NS(=O)(=O)c2ccc(S(=O)(=O)N3CCCC3)cc2)c(C(=O)O)c1	39.8 µM (active)	
COc1ccc(Cl)cc1C(=O)OCCOc1ccccc1F		26.4%
O=S1(=O)CC(N2CCN(CCO)CC2)CN1Cc1cn(Cc2cccc(Cl)c2)nn1 (stereo not drawn)	7.08 µM (active)	
CCOc1cc(C2c3c(-c4c(C)cc(C)cc4O)n[nH]c3C(=O)N2CCO)ccc1O (stereo not drawn)		-3.04%
Cc1nonc1OCCNC1CCC2(CCNCC2)CC1		-26.4%
